Measurements as given in the supplement of paper PMC6555819.

Key:
Assay in all cases: PBM binding z-score (relative to random genomic background probes); higher = stronger binding; sequences stand for … in GC…GCGATTGACAGCGTAGAATGAAGG
[1] = system: FXR:RXRa (NR concentration 270 nM, RXRa partner concentration 90 nM)
Summary of the method: (§1)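 Binding z-scores take random background probes as their reference. They come from custom Agilent 4×180K protein-binding microarrays incubated 1 h with ligand-free nuclear receptor dimers, with antibodies against each partner (one per run) detecting binding. Scanned fluorescence was regression-normalized.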

[2] = system: LXRa:RXRa (NR concentration 270 nM, RXRa partner concentration 90 nM)
Summary of the method: as §1

[3] = system: LXRa homodimer (NR concentration 270 nM)
Summary of the method: as §1

[4] = system: LXRb:RXRa (NR concentration 270 nM, RXRa partner concentration 90 nM)
Summary of the method: as §1

[5] = system: LXRb homodimer (NR concentration 270 nM)
Summary of the method: as §1

[6] = system: PPARa:RXRa (NR concentration 270 nM, RXRa partner concentration 90 nM)
Summary of the method: as §1

[7] = system: PPARg:RXRa (NR concentration 180 nM, RXRa partner concentration 90 nM)
Summary of the method: as §1

[8] = system: PPARg:RXRa 270nM:90nM, anti-RXR (NR concentration 270 nM, RXRa partner concentration 90 nM)
Summary of the method: as §1

[9] = system: PPARg:RXRa 30nM:10nM, anti-RXR (NR concentration 30 nM, RXRa partner concentration 10 nM)
Summary of the method: as §1

[10] = system: PPARg:RXRa 90nM:30nM, anti-RXR (NR concentration 90 nM, RXRa partner concentration 30 nM)
Summary of the method: as §1

[11] = system: PPARg:RXRa DBDmut IVT, anti-RXR (DBD mutation: RXRa K156A/R161A, NR concentration 270 nM, RXRa partner concentration 90 nM)
Summary of the method: as §1

[12] = system: PPARg:RXRa IVT, anti-PPARg (NR concentration 270 nM, RXRa partner concentration 90 nM)
Summary of the method: as §1

[13] = system: PPARg DBDmut:RXRa IVT, anti-PPARg (DBD mutation: PPARg1 K132A/R137A, NR concentration 270 nM, RXRa partner concentration 90 nM)
Summary of the method: as §1

[14] = system: PPARg DBDmut IVT, anti-PPARg (DBD mutation: PPARg1 K132A/R137A, NR concentration 270 nM)
Summary of the method: as §1

[15] = system: PPARg homodimer (NR concentration 180 nM)
Summary of the method: as §1

[16] = system: PXR:RXRa (NR concentration 270 nM, RXRa partner concentration 90 nM)
Summary of the method: as §1

[17] = system: PXR homodimer (NR concentration 270 nM)
Summary of the method: as §1

[18] = system: RARa:RXR (NR concentration 270 nM, RXRa partner concentration 90 nM)
Summary of the method: as §1

[19] = system: RARa homodimer (NR concentration 270 nM)
Summary of the method: as §1

[20] = system: RARb:RXRa (NR concentration 270 nM, RXRa partner concentration 90 nM)
Summary of the method: as §1

Row | Sequence | PBM binding z-score [1] | PBM binding z-score [2] | PBM binding z-score [3] | PBM binding z-score [4] | PBM binding z-score [5] | PBM binding z-score [6] | PBM binding z-score [7] | PBM binding z-score [8] | PBM binding z-score [9] | PBM binding z-score [10] | PBM binding z-score [11] | PBM binding z-score [12] | PBM binding z-score [13] | PBM binding z-score [14] | PBM binding z-score [15] | PBM binding z-score [16] | PBM binding z-score [17] | PBM binding z-score [18] | PBM binding z-score [19] | PBM binding z-score [20]
1 | GATACAGGGTCCAGGCCAGAGTACGCGTATTGAT | -0.251 | -0.534 | -0.485 | -0.738 | -0.692 | -0.292 | 0.664 | -0.347 | -0.488 | -0.478 | -0.66 | -0.0913 | -0.12 | -0.0353 | 0.34 | -0.441 | -0.03 | -0.412 | -0.345 | 0.355
2 | ATCTCTAGGTAACCAGTTCAGTGAAAGAGAGGAC | 0.76 | 0.635 | 0.481 | 0.706 | 1 | 1.26 | 1.06 | 1.24 | 0.669 | 0.873 | 3.36 | 3.09 | 0.836 | 0.902 | 1.06 | 1.19 | 1.26 | 1.04 | 1.15 | 0.835
3 | TCATATAGGTAATGGTGAAAGTCGAACGATATGA | -0.32 | 0.417 | -0.0652 | 0.263 | -0.188 | 1.22 | 1.43 | 2.42 | 3.89 | 3.12 | 3.77 | 2.74 | 1.66 | 1.7 | 0.415 | 0.253 | -0.311 | 0.342 | 0.0985 | 0.417
4 | CGAACTAGGTCATCCAGGACAGTTAATACATTGA | 4.18 | 2.59 | 0.501 | 2.29 | 0.155 | 4.77 | 7.57 | 6.32 | 3.81 | 5.9 | 7.93 | 8.11 | 4.57 | 2.72 | 2.19 | 2.02 | 1.63 | 2.6 | 1.19 | 3.72
5 | CCTCGGAGGACAACAGGAGGACAGAGCTGCCAGA | 0.107 | 0.0624 | -0.1 | -0.555 | -1.29 | -0.58 | 0.442 | -0.396 | -0.625 | -0.907 | -0.583 | -0.273 | -0.847 | -1.93 | -0.324 | -0.247 | -0.0933 | -0.0397 | -0.0805 | 1.09
6 | GAAACGAGGGCAAAGTTGATAGCATCTGTCGACG | 1.38 | 1.27 | -0.429 | 1.02 | -0.45 | 4.4 | 7.78 | 7.51 | 7.45 | 8.19 | 5.26 | 5.32 | 0.311 | 0.0519 | 0.722 | 1.32 | 0.236 | 1.98 | 0.209 | 2.38
7 | CGTCCAAGGTCAAAGGTAAGTGAAGAGATGACGG | 7.07 | 5.81 | 0.609 | 4.33 | 0.945 | 6.03 | 7.34 | 7 | 5.4 | 6.76 | 3.99 | 4.46 | 0.556 | -0.194 | 2.19 | 4.69 | 0.799 | 5.9 | 0.423 | 5.23
8 | CCTTACGGGTCAAGGTTATGGCACGGGTGGTACG | 5.49 | 3.7 | 0.0981 | 2.81 | -0.233 | 4.86 | 4.26 | 4.73 | 1.8 | 3.51 | 1.51 | 3.59 | -0.207 | -0.604 | 1.88 | 3.27 | 0.134 | 4.13 | 1.04 | 4.04
